# Experimental data published in PubChem BioAssay (EPA / NIEHS).
# Records with an inconclusive call do not appear. The source made the active and inactive calls. How the source made its calls: active means hit-call score of the fitted dose curve at least 0.9, where 1 is the maximum; inconclusive means response in the unintended direction; inactive means score below 0.9.
# Columns and labels:
# [1] = biological target: human Peroxisome Proliferator-activated Receptor alpha (PPARa), PPARA (gene 5465) (UniProt Q07869); experiment: ATG_PPARa_TRANS: Attagene TRANS-FACTORIAL HepG2 Assay for human Peroxisome Proliferator-activated Receptor alpha (PPARa) (AID 2283001);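 on AC50: potency for gain of reporter signal over DMSO so agonist or activator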
# Chain of human Peroxisome Proliferator-activated Receptor alpha (PPARa), PPARA (gene 5465) (Q07869 whole entry, looked up, the tested form may be a part): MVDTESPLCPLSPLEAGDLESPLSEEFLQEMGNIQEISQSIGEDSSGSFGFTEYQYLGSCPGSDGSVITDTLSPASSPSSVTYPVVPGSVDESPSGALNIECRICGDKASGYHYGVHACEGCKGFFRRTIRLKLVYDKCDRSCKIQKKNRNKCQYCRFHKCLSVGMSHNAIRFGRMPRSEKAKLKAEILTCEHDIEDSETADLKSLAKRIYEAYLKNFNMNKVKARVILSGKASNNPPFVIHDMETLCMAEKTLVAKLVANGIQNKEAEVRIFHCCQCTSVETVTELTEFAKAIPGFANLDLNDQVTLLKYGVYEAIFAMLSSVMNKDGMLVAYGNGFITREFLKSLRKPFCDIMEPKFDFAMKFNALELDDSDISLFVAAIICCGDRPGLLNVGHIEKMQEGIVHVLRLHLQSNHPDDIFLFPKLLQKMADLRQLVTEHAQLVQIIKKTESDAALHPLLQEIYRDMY
# Procedure, shortened: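 HepG2 cells transiently transfected with multiplexed GAL4-UAS reporters driven by exogenous chimeric NR-Gal4 proteins; reporter mRNA measured after 24 h dosing. Read-out by RT-PCR, 6-FAM labelling, HpaI digestion and capillary electrophoresis; gain of signal versus DMSO.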
# [2] = biological target: Retinoic acid receptor alpha (Homo sapiens) (UniProt P10276); experiment: ATG_RARa_TRANS: Attagene TRANS-FACTORIAL HepG2 Assay for human Retinoic Acid Receptor alpha (RARa) (AID 2283005)
# Chain of Retinoic acid receptor alpha (Homo sapiens) (P10276 whole entry, looked up, the tested form may be a part): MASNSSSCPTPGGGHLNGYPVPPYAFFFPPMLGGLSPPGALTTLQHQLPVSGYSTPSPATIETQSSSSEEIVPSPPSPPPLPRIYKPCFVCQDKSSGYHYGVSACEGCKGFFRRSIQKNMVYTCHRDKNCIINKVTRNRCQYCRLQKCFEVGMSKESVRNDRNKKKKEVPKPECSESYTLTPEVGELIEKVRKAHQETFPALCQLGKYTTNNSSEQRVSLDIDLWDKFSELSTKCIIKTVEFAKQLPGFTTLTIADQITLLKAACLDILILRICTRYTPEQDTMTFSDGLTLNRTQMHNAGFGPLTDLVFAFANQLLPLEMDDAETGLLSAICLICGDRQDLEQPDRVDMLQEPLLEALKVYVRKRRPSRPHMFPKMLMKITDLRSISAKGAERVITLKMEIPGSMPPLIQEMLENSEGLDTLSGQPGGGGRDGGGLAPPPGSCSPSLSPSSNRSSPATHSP
# Procedure, shortened: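 HepG2 transiently transfected with multiplex GAL4-UAS reporter units including a human RARa–GAL4 chimera; 24 h compound exposure. Reporter mRNA quantified by RT-PCR, 6-FAM labeling and capillary electrophoresis; gain of signal versus DMSO.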
# [3] = biological target: Peroxisome proliferator-activated receptor gamma (Homo sapiens) (UniProt P37231); experiment: ATG_PPARg_TRANS: Attagene TRANS-FACTORIAL HepG2 Assay for human Peroxisome Proliferator-activated Receptor-gamma (PPARg) (AID 2283007)
# Chain of Peroxisome proliferator-activated receptor gamma (Homo sapiens) (P37231 whole entry, looked up, the tested form may be a part): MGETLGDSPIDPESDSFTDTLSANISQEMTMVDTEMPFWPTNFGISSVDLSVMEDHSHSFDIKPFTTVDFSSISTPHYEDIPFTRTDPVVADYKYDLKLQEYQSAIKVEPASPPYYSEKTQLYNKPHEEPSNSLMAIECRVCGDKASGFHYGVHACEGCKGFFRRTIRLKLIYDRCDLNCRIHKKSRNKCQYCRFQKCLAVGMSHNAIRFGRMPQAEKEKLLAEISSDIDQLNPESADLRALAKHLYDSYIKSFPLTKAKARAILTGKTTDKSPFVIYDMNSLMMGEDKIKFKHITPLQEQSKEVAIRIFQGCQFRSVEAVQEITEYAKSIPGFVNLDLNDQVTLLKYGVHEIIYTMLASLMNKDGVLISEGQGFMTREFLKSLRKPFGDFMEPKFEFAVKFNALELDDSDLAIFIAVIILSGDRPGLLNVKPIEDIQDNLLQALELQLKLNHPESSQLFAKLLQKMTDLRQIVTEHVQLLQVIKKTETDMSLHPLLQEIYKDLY
# Procedure, shortened: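 HepG2 cells are transiently transfected with GAL4-UAS reporter units driven by chimeric NR-Gal4 fusions and dosed for 24 h. Reporter mRNA is quantified by RT-PCR, 6-FAM labelling, HpaI digestion and capillary electrophoresis. Induction is scored against DMSO.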
# [4] = biological target: human RAR-related Orphan Receptor beta (RORb), RORB (gene 6096) (UniProt Q92753); experiment: ATG_RORb_TRANS: Attagene TRANS-FACTORIAL HepG2 Assay for human RAR-related Orphan Receptor beta (RORb) (AID 2283010)
# Chain of human RAR-related Orphan Receptor beta (RORb), RORB (gene 6096) (Q92753 whole entry, looked up, the tested form may be a part): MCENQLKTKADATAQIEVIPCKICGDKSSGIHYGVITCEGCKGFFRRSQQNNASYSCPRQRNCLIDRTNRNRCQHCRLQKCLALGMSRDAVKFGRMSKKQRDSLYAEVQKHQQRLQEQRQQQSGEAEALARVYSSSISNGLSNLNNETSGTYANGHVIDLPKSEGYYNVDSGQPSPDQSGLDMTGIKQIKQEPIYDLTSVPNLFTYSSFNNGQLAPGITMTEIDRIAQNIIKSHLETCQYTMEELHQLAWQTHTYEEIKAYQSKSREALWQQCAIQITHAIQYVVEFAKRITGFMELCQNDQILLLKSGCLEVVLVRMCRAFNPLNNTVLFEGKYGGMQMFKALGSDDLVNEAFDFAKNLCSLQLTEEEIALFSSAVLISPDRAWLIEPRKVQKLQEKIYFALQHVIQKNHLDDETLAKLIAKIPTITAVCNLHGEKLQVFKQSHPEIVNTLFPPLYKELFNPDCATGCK
# Procedure, shortened: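 Readout is reporter-gene mRNA induction, detected as fluorescence after RT-PCR and capillary electrophoresis, fitted for gain of signal against DMSO controls. Transiently transfected HepG2 liver cells carrying GAL4-UAS reporter constructs were treated for 24 hours.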
# [5] = biological target: Nuclear receptor subfamily 1 group I member 2 (Homo sapiens) (UniProt O75469); experiment: ATG_PXR_TRANS: Attagene TRANS-FACTORIAL HepG2 Assay for human Pregnane X Receptor (PXR) (AID 2283008)
# Procedure, shortened: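 HepG2 cells transiently transfected with GAL4-UAS reporter units and PXR-Gal4 chimera, exposed 24 h. Reporter mRNA quantified by RT-PCR, fluorescent labelling, HpaI digestion and capillary electrophoresis; gain of signal vs DMSO.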
# [6] = biological target: human RAR-related Orphan Receptor gamma (RORg), RORC (gene 6097) (UniProt P51449); experiment: ATG_RORg_TRANS: Attagene TRANS-FACTORIAL HepG2 Assay for human RAR-related Orphan Receptor gamma (RORg) (AID 2283011)
# Chain of human RAR-related Orphan Receptor gamma (RORg), RORC (gene 6097) (P51449 whole entry, looked up, the tested form may be a part): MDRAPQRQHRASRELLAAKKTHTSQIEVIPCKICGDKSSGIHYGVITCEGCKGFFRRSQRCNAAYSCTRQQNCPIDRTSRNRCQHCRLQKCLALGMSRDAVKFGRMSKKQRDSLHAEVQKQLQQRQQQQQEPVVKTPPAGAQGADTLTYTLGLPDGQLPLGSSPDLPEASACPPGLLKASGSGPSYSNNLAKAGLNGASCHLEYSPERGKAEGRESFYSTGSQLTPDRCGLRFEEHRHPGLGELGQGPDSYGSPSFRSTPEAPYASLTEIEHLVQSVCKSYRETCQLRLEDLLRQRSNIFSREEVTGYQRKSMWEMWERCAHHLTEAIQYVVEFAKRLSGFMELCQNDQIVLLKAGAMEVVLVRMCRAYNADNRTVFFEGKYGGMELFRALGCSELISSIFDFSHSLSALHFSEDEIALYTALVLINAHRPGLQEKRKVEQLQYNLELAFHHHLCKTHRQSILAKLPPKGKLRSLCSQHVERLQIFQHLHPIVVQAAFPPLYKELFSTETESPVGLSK
# Procedure, shortened: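 HepG2 cells transiently transfected with GAL4-UAS reporter units and chimeric RORg-Gal4 construct; after 24 h chemical exposure, reporter mRNA measured by RT-PCR with fluorescent capillary electrophoresis, gain of signal fitted against DMSO.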
# [7] = biological target: Retinoic acid receptor RXR-alpha (Homo sapiens) (UniProt P19793); experiment: ATG_RXRa_TRANS: Attagene TRANS-FACTORIAL HepG2 Assay for human Retinoid X Receptor alpha (RXRa) (AID 2283012)
# Chain of Retinoic acid receptor RXR-alpha (Homo sapiens) (P19793 whole entry, looked up, the tested form may be a part): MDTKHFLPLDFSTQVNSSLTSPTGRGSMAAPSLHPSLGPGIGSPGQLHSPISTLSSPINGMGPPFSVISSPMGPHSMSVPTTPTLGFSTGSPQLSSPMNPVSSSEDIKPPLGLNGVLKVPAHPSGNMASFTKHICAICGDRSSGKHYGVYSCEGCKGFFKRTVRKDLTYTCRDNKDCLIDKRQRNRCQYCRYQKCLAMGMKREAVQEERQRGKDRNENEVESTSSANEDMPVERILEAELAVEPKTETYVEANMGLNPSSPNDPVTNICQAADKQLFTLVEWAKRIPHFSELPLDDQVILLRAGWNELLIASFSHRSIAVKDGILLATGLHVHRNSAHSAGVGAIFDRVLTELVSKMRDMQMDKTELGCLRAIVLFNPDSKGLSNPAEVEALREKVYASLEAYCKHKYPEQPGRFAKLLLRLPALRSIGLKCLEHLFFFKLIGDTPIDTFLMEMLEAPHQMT
# Procedure, shortened: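 Transient transfection of human HepG2 with multiple GAL4-UAS reporter constructs; 24 h compound exposure; total RNA isolated, reverse-transcribed, PCR-amplified, 6-FAM labelled, HpaI-cut, resolved by capillary electrophoresis. Positive-direction fit versus DMSO.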
# [8] = biological target: human Retinoid X Receptor beta (RXRb), RXRB (gene 6257) (UniProt P28702); experiment: ATG_RXRb_TRANS: Attagene TRANS-FACTORIAL HepG2 Assay for human Retinoid X Receptor beta (RXRb) (AID 2283013)
# Chain of human Retinoid X Receptor beta (RXRb), RXRB (gene 6257) (P28702 whole entry, looked up, the tested form may be a part): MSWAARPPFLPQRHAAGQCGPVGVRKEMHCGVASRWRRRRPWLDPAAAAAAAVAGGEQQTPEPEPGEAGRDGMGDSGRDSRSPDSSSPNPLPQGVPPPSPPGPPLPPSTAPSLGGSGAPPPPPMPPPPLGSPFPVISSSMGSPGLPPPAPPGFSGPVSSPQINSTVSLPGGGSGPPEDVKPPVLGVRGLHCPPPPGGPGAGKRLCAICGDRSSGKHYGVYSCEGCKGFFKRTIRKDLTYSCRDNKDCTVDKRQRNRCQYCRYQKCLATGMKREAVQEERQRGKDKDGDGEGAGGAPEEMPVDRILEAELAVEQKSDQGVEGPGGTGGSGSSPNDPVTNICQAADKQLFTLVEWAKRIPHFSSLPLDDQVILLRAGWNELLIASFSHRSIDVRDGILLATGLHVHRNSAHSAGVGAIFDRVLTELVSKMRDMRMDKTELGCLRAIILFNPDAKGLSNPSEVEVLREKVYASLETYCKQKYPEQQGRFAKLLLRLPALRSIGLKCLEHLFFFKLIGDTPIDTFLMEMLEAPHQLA
# Procedure, shortened: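 Transfect HepG2 with GAL4-UAS multi-reporter constructs (chimeric NR-Gal4, TRANS format); dose compound 24 h; isolate RNA, RT-PCR, FAM primer extension, HpaI digest; quantify by capillary electrophoresis; positive direction vs DMSO.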
# [9] = biological target: human Thyroid Receptor alpha (THRa1), THRA (gene 7067) (UniProt P10827); experiment: ATG_THRa1_TRANS: Attagene TRANS-FACTORIAL HepG2 Assay for human Thyroid Receptor alpha (THRa1) (AID 2283014)
# Chain of human Thyroid Receptor alpha (THRa1), THRA (gene 7067) (P10827 whole entry, looked up, the tested form may be a part): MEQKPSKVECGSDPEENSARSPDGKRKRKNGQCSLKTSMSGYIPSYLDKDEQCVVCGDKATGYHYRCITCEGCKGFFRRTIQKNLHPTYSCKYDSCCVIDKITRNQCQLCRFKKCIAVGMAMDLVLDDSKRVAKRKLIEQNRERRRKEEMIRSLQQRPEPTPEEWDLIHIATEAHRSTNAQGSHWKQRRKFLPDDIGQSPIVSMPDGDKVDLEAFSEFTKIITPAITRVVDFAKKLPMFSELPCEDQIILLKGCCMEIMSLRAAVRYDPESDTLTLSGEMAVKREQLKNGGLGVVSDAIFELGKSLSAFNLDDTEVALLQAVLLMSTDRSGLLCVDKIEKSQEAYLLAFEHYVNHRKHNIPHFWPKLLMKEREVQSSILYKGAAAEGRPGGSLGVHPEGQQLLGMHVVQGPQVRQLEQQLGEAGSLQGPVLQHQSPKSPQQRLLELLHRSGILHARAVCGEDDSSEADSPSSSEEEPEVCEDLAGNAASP
# Procedure, shortened: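 HepG2 cells transiently transfected with chimeric NR-Gal4 and GAL4-UAS reporter units, dosed 24 h. Reporter mRNA quantified by RT-PCR, fluorescent labeling, HpaI digestion and capillary electrophoresis; gain-of-signal fit versus DMSO.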
# [10] = biological target: human Retinoic Acid Receptor beta (RARb), RARB (gene 5915) (UniProt P10826); experiment: ATG_RARb_TRANS: Attagene TRANS-FACTORIAL HepG2 Assay for human Retinoic Acid Receptor beta (AID 2283004)
# Chain of human Retinoic Acid Receptor beta (RARb), RARB (gene 5915) (P10826 whole entry, looked up, the tested form may be a part): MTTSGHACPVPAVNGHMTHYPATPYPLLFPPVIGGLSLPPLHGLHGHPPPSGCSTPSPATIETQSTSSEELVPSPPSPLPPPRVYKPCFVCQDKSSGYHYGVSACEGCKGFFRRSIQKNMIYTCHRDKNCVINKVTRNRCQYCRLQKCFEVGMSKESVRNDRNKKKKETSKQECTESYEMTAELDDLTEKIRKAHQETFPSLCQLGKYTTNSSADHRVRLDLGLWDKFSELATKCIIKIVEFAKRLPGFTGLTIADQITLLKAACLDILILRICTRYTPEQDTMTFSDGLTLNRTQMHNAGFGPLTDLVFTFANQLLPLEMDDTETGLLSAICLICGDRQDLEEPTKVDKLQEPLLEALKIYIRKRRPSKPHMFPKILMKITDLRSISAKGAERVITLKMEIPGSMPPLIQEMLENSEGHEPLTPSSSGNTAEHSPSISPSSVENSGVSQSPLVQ
# Procedure, shortened: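 HepG2 cells were transiently transfected with GAL4-UAS reporter units that report activity of exogenous chimeric NR-Gal4 proteins, then exposed to compound for 24 h. Reporter mRNA was quantified by RT-PCR with capillary electrophoresis fluorescence, as gain of signal over DMSO.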
# [11] = biological target: human Retinoic Acid Receptor gamma (RARg), RARG (gene 5916) (UniProt P13631); experiment: ATG_RARg_TRANS: Attagene TRANS-FACTORIAL HepG2 Assay for human Retinoic Acid Receptor gamma (RARg) (AID 2283009)
# Chain of human Retinoic Acid Receptor gamma (RARg), RARG (gene 5916) (P13631 whole entry, looked up): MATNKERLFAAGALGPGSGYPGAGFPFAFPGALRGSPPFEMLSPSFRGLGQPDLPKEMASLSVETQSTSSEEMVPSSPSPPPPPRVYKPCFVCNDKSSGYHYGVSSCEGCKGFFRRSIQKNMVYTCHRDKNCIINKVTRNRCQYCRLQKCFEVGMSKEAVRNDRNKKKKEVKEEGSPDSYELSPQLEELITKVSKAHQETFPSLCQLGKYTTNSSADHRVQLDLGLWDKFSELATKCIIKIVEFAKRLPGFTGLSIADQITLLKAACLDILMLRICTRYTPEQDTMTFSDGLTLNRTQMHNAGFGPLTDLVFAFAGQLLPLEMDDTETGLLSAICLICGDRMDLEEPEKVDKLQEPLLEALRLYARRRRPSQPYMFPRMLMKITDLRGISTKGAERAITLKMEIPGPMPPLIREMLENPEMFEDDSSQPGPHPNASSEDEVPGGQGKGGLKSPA
# Procedure, shortened: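 Transient transfection of HepG2 with multi-reporter constructs, then 24 h chemical treatment. Total RNA isolated, reverse-transcribed, PCR-amplified, fluorescently labelled and resolved by capillary electrophoresis; activity scored as mRNA induction versus DMSO.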
smiles,measurement,setting,value
CCOCCOCCOCC,outcome,[1],inactive
same,outcome,[2],inactive
same,outcome,[3],inactive
same,outcome,[4],inactive
C=C(C)[C@@H]1CC=C(C)C(=O)C1,outcome,[1],inactive
same,outcome,[3],inactive
same,outcome,[5],inactive
same,outcome,[6],inactive
same,outcome,[7],inactive
same,outcome,[8],inactive
same,outcome,[9],inactive
COC(CC(C)CCCC(C)(C)O)OC (configuration not stated),outcome,[1],inactive
same,outcome,[10],inactive
same,outcome,[2],inactive
same,outcome,[5],inactive
same,outcome,[8],inactive
CCN(CCN)c1cccc(C)c1,outcome,[1],inactive
same,outcome,[10],inactive
same,outcome,[3],inactive
same,outcome,[5],inactive
same,outcome,[11],inactive
same,outcome,[6],inactive
same,outcome,[8],inactive
same,outcome,[9],inactive
O=C(Nc1ccc([N+](=O)[O-])cc1)Nc1ccc([N+](=O)[O-])cc1 (tested in a mixture with another compound),outcome,[1],inactive
same,outcome,[3],inactive
same,outcome,[5],inactive
same,outcome,[11],inactive
same,outcome,[7],inactive
FC(F)(F)COCC(F)(F)F,outcome,[1],inactive
same,outcome,[2],inactive
same,outcome,[3],inactive
same,outcome,[5],inactive
same,outcome,[4],inactive
same,outcome,[7],inactive
CC(C)NCC(O)COc1ccc(CC(N)=O)cc1 (configuration not stated),outcome,[1],inactive
same,outcome,[2],inactive
same,outcome,[3],inactive
same,outcome,[5],inactive
same,outcome,[4],inactive
same,outcome,[7],inactive
same,outcome,[8],inactive
CCOC(=O)CCc1ccccc1,outcome,[1],inactive
same,outcome,[3],inactive
same,outcome,[5],inactive
same,outcome,[11],inactive
same,outcome,[6],inactive
same,outcome,[7],inactive
same,outcome,[8],inactive
C=CC(=C)CCCC(C)(C)OC(C)=O,outcome,[1],inactive
same,outcome,[10],inactive
same,outcome,[3],inactive
same,outcome,[5],inactive
same,outcome,[6],inactive
same,outcome,[7],inactive
same,outcome,[9],inactive
CCCOCCO,outcome,[1],inactive
same,outcome,[10],inactive
same,outcome,[3],inactive
same,outcome,[5],inactive
same,outcome,[4],inactive
same,outcome,[8],inactive
same,outcome,[9],inactive
O=C(O)CCCCCCCCCCCC(=O)O,outcome,[1],inactive
same,outcome,[3],inactive
same,outcome,[5],inactive
same,outcome,[4],inactive
same,outcome,[6],inactive
same,outcome,[7],inactive
COC(=O)c1cccnc1,outcome,[1],inactive
same,outcome,[10],inactive
same,outcome,[11],inactive
same,outcome,[4],inactive
same,outcome,[6],inactive
same,outcome,[7],inactive
same,outcome,[9],inactive
C=C(CC(=O)O)C(=O)O,outcome,[1],inactive
same,outcome,[2],inactive
same,outcome,[3],inactive
same,outcome,[5],inactive
same,outcome,[11],inactive
same,outcome,[4],inactive
same,outcome,[7],inactive
same,outcome,[8],inactive
CC(=O)O[C@@H]1C[C@@H]2CC[C@@]1(C)C2(C)C,outcome,[1],inactive
same,outcome,[2],inactive
same,outcome,[11],inactive
same,outcome,[6],inactive
same,outcome,[8],inactive
CCCCCCC(C)(C)S,outcome,[1],inactive
same,outcome,[2],inactive
same,outcome,[3],inactive
same,outcome,[5],inactive
same,outcome,[11],inactive
same,outcome,[4],inactive
same,outcome,[8],inactive
CCCCCCCCCCCC(=O)OCC(O)CO (configuration not stated),AC50,[1],100 µM (active)
same,AC50,[3],100 µM (active)
same,outcome,[5],inactive
same,outcome,[11],inactive
same,AC50,[8],100 µM (active)
COc1cc(CCC(C)=O)ccc1O,outcome,[1],inactive
same,outcome,[2],inactive
same,outcome,[3],inactive
same,outcome,[5],inactive
same,outcome,[7],inactive
O=C(Nc1ccc2c(c1)Cc1ccccc1-2)C(F)(F)F,outcome,[1],inactive
same,outcome,[2],inactive
same,outcome,[3],inactive
same,AC50,[5],27.7 µM (active)
same,outcome,[7],inactive
same,outcome,[9],inactive
CC(C)CC(C)CC(O)CC(C)C (configuration not stated),outcome,[1],inactive
same,outcome,[2],inactive
same,outcome,[3],inactive
same,outcome,[5],inactive
same,outcome,[11],inactive
same,outcome,[4],inactive
same,outcome,[6],inactive
same,outcome,[8],inactive
same,outcome,[9],inactive
CCCN(CCC)S(=O)(=O)c1ccc(C(=O)O)cc1,outcome,[1],inactive
same,outcome,[3],inactive
same,AC50,[5],18.7 µM (active)
same,outcome,[4],inactive
same,outcome,[6],inactive
same,outcome,[7],inactive
CCOC(=O)c1ccc(N)cc1,outcome,[1],inactive
same,outcome,[3],inactive
same,outcome,[5],inactive
same,outcome,[6],inactive
same,outcome,[7],inactive
same,outcome,[9],inactive
COc1ccc(CCO)cc1,outcome,[1],inactive
same,outcome,[10],inactive
same,outcome,[3],inactive
same,outcome,[11],inactive
same,outcome,[7],inactive
same,outcome,[9],inactive
COc1ccc(CCC(C)=O)cc1,outcome,[1],inactive
same,outcome,[3],inactive
same,outcome,[5],inactive
same,outcome,[4],inactive
same,outcome,[7],inactive
same,outcome,[9],inactive
CC(O)C1CCCCC1 (configuration not stated),outcome,[1],inactive
same,outcome,[2],inactive
same,outcome,[3],inactive
same,outcome,[11],inactive
same,outcome,[7],inactive
same,outcome,[9],inactive
O=C(O)c1cc(C(=O)O)cc([N+](=O)[O-])c1,outcome,[1],inactive
same,outcome,[10],inactive
same,outcome,[5],inactive
same,outcome,[4],inactive
same,outcome,[6],inactive
same,outcome,[7],inactive
same,outcome,[8],inactive
same,outcome,[9],inactive
C=C(C#N)C(=O)OCC,outcome,[1],inactive
same,outcome,[3],inactive
same,outcome,[5],inactive
same,outcome,[4],inactive
same,outcome,[6],inactive
same,outcome,[9],inactive
Cc1ccc(OC(=O)c2ccccc2O)cc1,outcome,[1],inactive
same,outcome,[3],inactive
same,outcome,[5],inactive
same,outcome,[6],inactive
same,outcome,[7],inactive
same,outcome,[9],inactive
CCN(CCC#N)c1ccc(N=Nc2ccc([N+](=O)[O-])cc2)cc1,outcome,[1],inactive
same,outcome,[3],inactive
same,outcome,[5],inactive
same,outcome,[4],inactive
same,outcome,[6],inactive
same,outcome,[7],inactive
